Source: PubChem BioAssay (The Scripps Research Institute Molecular Screening Center)
Rin1 Abl inh = inhibitors of Rin1-Abl protein binding, primary screen, biochemical, TR-FRET; Tyrosine-protein kinase ABL1 (Homo sapiens) + Ras and Rab interactor 1 (Homo sapiens), …; hit rate 0.4% among 360,000; inhibition, % at 7.35 µM; in the data active means inhibition above about 5%, passing the limit was not always enough
PKA-R2B act = activators of PKA-R2B holoenzyme, primary screen, biochemical, fluorescence polarization, Cy5-IP20, human; cAMP-dependent protein kinase catalytic subunit beta (Homo sapiens) + cAMP-dependent …; PKA-R2B holoenzyme dissociation; R2B truncated from residue 108, S112A mutant; 0% DMSO only, 100% 113 µM cGMP; activation, % at 11.4 µM; hit rate 0.079% among 340,000;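 active means activation above a cutoff set at the mean over all compounds plus 3 SD, cut at about 18% in these data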;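 further: higher means more holoenzyme dissociation and a rise in polarization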
IDE act = human IDE activators in live cells, primary screen, fluorescence polarization, HEK cells, FAbeta-B substrate; Insulin-degrading enzyme (Homo sapiens), P14735; FAbeta-B cleavage; 0% vehicle, 100% cell-free pure enzyme wells; activation, % at 5.96 µM; hit rate 0.073% among 340,000;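 active means activation above the mean of all tested compounds plus 3 SD, set per screening campaign, cut at about 17% in these data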
E coli Lon inh = inhibitors of E. coli Lon protease, primary screen, biochemical, fluorescence polarization; inhibition, % at 7.94 µM; purified E. coli Lon protease; P0A9M0; hit rate 0.42% among 360,000; AID 602123, 2011; in the data active means inhibition above about 13%, passing the limit was not always enough;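 further: 0% = enzyme with probe and DMSO and 100% = no enzyme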
Target sequence (P0A9M0 whole entry, looked up): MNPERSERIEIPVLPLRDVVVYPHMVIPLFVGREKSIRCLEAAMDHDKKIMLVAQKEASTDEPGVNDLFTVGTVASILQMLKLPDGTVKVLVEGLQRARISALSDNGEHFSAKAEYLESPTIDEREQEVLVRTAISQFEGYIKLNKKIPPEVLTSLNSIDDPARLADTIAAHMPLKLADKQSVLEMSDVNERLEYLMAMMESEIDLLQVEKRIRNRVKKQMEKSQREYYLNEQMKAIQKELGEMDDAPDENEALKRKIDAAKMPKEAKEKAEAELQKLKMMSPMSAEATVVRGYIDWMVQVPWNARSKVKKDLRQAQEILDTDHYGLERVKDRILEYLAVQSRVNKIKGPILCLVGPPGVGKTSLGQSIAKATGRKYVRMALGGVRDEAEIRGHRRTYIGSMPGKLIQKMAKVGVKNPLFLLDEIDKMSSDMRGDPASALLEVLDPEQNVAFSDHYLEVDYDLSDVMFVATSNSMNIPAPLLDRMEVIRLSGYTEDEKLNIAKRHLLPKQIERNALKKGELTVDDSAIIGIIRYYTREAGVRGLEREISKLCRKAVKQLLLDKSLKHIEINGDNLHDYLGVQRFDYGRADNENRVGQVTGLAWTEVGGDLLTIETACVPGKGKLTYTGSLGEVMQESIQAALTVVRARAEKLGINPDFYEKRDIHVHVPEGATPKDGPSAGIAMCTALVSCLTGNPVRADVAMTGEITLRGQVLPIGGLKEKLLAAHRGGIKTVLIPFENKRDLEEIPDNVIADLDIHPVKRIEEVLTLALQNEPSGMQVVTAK
IDE cell inh = human IDE inhibitors in live cells, primary screen, fluorescence polarization, HEK cells, FAbetaB substrate; hit rate 0.41% among 320,000; Insulin-degrading enzyme (Homo sapiens), P14735; FAbetaB cleavage; inhibition, % at 5.59 µM; AID 434962, 2010;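 active means percent inhibition above the average of all tested compounds plus 3 SD, set per screening campaign, cut at about 16% in these data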;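 further: IDE supplied by intact live HEK cells; FP after avidin binding of uncleaved biotin substrate so inhibition keeps polarization high; 0% = DMSO wells and 100% = 60 µM reference IDE inhibitor Ii1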
PKA-R1A activ = activators of PKA-R1A holoenzyme, primary screen, biochemical, fluorescence polarization, Cy5-IP20, bovine R1A, mouse PKAc | cAMP-dependent protein kinase type I-alpha regulatory subunit (Bos taurus) + … | PKA-R1A dissociation; scaled: DMSO 0%, 113 µM cGMP 100% | activation, % at 11.4 µM | hit rate 0.083% among 340,000;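 active means percent activation above the mean of all tested compounds plus 3 SD, cut at about 19% in these data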;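 further: higher means more PKAc released from R1A so a rise in polarization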
E coli Lon conf = E. coli Lon protease inhibitor retest, confirmation, biochemical, fluorescence polarization; shares compounds with E coli Lon inh; purified E. coli Lon; inhibition, % at 7.94 µM; hit rate 31% among 1,400; AID 602230, 2012; in the data active means inhibition above about 16%;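 further: 0% = enzyme with probe and DMSO and 100% = no enzyme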
The depositor's hits bear a star; x = no result shown; + = active, no number. Most compounds without a hit are left out; they make up all but 1.3% or so of the library.

SMILES	Rin1 Abl inh	PKA-R2B act	IDE act	E coli Lon inh	IDE cell inh	PKA-R1A activ	E coli Lon conf
Cc1cc(=O)[nH]c(/N=C(\N)Nc2ccc(Oc3ccccc3)cc2)n1	-1.6	-1.8	1.3	-7.7	2.7	-11.7	x
COCCn1c(SCc2ccc(OC)c(F)c2)nc2ccccc2c1=O	-1.8	-9.2	2.1	3.9	8.8	-7.7	x
O=C(CCc1nc2ccccc2[nH]1)Nc1ccc(F)cc1	-0.6	-2.4	-0.9	-4.4	0.0	-5.5	x
COc1ccc(Nc2cccc3ccccc23)cc1	0.7	6.1	-0.5	83.7*	3.6	-18.1	2.2
O=S(=O)(Nc1ncccn1)c1ccc(Nc2ncnc3ccccc23)cc1	1.5	-4.9	5.6	19.6*	5.6	-2.6	80.6*
COC(=O)c1c(NC(=O)Cc2cccs2)sc2c1CCCC2	-4.6	7.1	1.2	-4.9	7.6	-10.6	x
CCN(CC)S(=O)(=O)c1cc(NC(=O)[C@@H](NC(N)=O)C(C)C)ccc1C	0.0	-9.4	-2.6	17.1*	8.9	-5.8	-3.1
CCC(=O)Nc1ccc(Oc2ccc3c(c2)C(=O)N(c2ccc(O)cc2)C3=O)cc1	-6.8	-5.2	2.1	5.5	2.3	-3.6	x
O=C(NCc1ccncc1)C1Cc2c(-c3ccc(Cl)cc3)ccnc2O1 (stereo unspecified)	-1.7	x	x	-4.8	x	x	x
COc1ccc(Cc2nnc(NC(=O)C3CC(=O)N(CCc4ccc(F)cc4)C3)s2)cc1OC (stereo unspecified)	-1.1	-9.0	3.4	-15.1	2.6	3.9	x
O=c1[nH]c2ccccc2c(O)c1-[n+]1ccccc1	2.4	-13.0	-1.4	2.8	10.9	3.5	x
COCCn1nc2cc(C(=O)NCc3cc(C(F)(F)F)cc(C(F)(F)F)c3)ccc2c1OC	0.2	-3.3	-2.1	20.9*	1.2	-7.9	-7.8
CCOC(=O)C1=C(N)Oc2cc(O)ccc2C1c1ccc(F)cc1F (stereo unspecified)	1.6	5.2	-2.5	33.5*	3.4	-12.1	-16.6
CCc1nc2c(OCc3ccc(F)cc3)cccn2c1N(C)C(=O)c1ccc(C)cc1	-1.9	x	x	-2.8	x	x	x
CC(=O)Nc1cc(Cl)ccc1OS(=O)(=O)c1ccc(C)cc1	-3.3	-12.3	7.7	44.8*	-3.8	-4.8	-1.4
O=S(=O)(c1ccc2c(c1)OCCO2)N1CCC(n2nnc3cc(F)ccc32)CC1	4.1	-6.7	0.3	-1.6	3.0	-3.0	x
CCCCN(C(=O)NC(=O)Nc1ccccc1OC)S(C)(=O)=O	-0.6	-17.3	-1.0	19.8*	3.9	-3.4	5.4
CC(NC(=O)C(Cc1ccccc1)=NO)c1ccccc1 (stereo unspecified)	0.3	1.0	-4.3	-11.1	x	-2.6	x
CC1=NN(Cc2ccccc2)C(=O)C1C(c1ccncc1)C(C#N)C#N (stereo unspecified)	-0.8	10.5	2.2	-7.1	3.7	-0.5	x
Cc1cc(C2C(C#N)=C(N)OC3=C2C(=O)CCC3)c(C)s1 (stereo unspecified)	-4.1	-6.7	4.2	-3.3	2.5	-14.2	x
Nc1ncnc2c1ncn2C1CCCC1	1.5	10.5	1.2	-4.1	-4.0	7.2	x
CCn1c(=O)c(C(=O)CN2c3ccccc3CC2C)c(N)n(Cc2ccccc2)c1=O (stereo unspecified)	0.4	8.9	0.7	-11.0	4.3	0.7	x
CC[C@@]1(O)C(=O)OCc2c1cc1n(c2=O)Cc2cc3c(CN(C)C)c(O)ccc3nc2-1	-14.1	-12.6	24.1*	+	-2.8	-12.2	+
CCSc1nnc(-c2cccs2)o1	1.8	-6.6	-1.4	64.7*	0.7	-7.1	-3.2
O=C(CN1C(=O)C2CC=C(Cl)CC2C1=O)NCc1ccccc1 (stereo unspecified)	-1.7	0.9	-6.0	34.3*	-2.2	7.3	38.4*
SMILES	Rin1 Abl inh	PKA-R2B act	IDE act	E coli Lon inh	IDE cell inh	PKA-R1A activ	E coli Lon conf
CCc1nnc(NC(=O)C2CSC3(C)CCC(=O)N23)s1 (stereo unspecified)	3.3	-7.5	2.1	-6.5	-0.6	-5.7	x
CNc1c(NS(=O)(=O)c2ccc(Cl)cc2)c(=O)oc2ccccc12	1.9	4.9	-2.2	0.2	-1.7	-1.2	x
S=C(Nc1ccc(N2CCOCC2)cc1)Nc1ccc2nc(-c3ccco3)c(-c3ccco3)nc2c1	-1.6	13.5	0.2	43.1*	13.9	3.0	84.5*
CCN(CC)c1ccc(C=Nc2cccnc2Cl)c(O)c1	-2.1	-2.3	5.6	16.2*	1.9	-7.3	-1.3
COc1ccc2c3c(cccc13)N(C)N=C2C	-12.7	0.6	-2.2	36.7*	0.9	-0.8	21.0*
COc1cc(CO)ccc1OCc1ccc(Cl)nc1	-1.5	-3.4	-6.1	2.2	5.5	-0.7	x
Cc1ccc(S(=O)(=O)N2CN(Cc3ccco3)c3nc4ccccc4nc32)cc1C	-1.2	-4.7	-0.6	15.4*	8.9	2.2	-6.6
Cc1ccc(-c2nnc(N3CCN(C(=O)Cn4c(=O)n(C)c5ccccc54)CC3)c3ccccc23)cc1	0.3	-9.6	8.4	23.9*	-1.5	2.1	1.9
COCC(=O)NCc1ccc2c(c1)cc(C)n2C	-6.2	-1.7	4.1	11.4	-0.1	0.8	x
O=C1c2cccc3c(N4CCCCC4)ccc(c23)C(=O)N1CCO	-28.4	-3.1	-35.1	125.9*	50.8*	-1.7	-76.5
CCOc1ccccc1NC(=O)Nc1ccc(OC)nc1	4.1	0.1	4.5	22.1*	x	-8.4	16.4*
O=C(Nc1ccc(F)cc1)N1CCN(c2nc3ccccc3s2)CC1	0.1	2.2	-7.4	-2.7	12.3	-5.9	x
O=C1c2cccc3c(O)ccc(c23)C(=O)N1Cc1ccco1	-13.3	-7.8	29.7*	+	x	-1.0	+
Nc1cc2c3c(cccc3c1)C(=O)N(CCN1CCCC1)C2=O	-21.6	-5.7	4.5	93.7*	-0.1	4.9	82.1*
O=C1C(=Cc2cccn2-c2ccccc2)C(=O)c2ccccc21	-4.1	-6.5	2.2	61.5*	3.6	0.9	38.8*
Cc1ccc2c3c(cccc13)-c1ccccc1C2=O	-2.4	0.5	-8.8	39.5*	2.4	-11.9	20.4*
O=C1C2CC=C(Cl)CC2C(=O)N1CCc1ccccc1 (stereo unspecified)	-5.7	7.8	-1.4	25.3*	1.8	-7.0	47.9*
OCCNc1nc(N2CCOCC2)nc(N2CCOCC2)n1	-1.2	-9.2	9.1	0.8	-7.1	-11.7	x
